Data reported in ChEMBL document CHEMBL1961873, “Compounds: GSK PKIS; Assays: Nanosyn kinase panel” (2012).

Key:
[1] = target: Dual specificity protein kinase CLK3 (Homo sapiens) (UniProt P49761); conditions: at 1 µM;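 note: each value is the mean inhibition of CLK3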
[2] = target: Dual specificity tyrosine-phosphorylation-regulated kinase 1A (Homo sapiens) (UniProt Q13627); conditions: at 0.1 µM
[3] = target: Dual specificity tyrosine-phosphorylation-regulated kinase 1A (Homo sapiens) (UniProt Q13627); conditions: at 1 µM
[4] = target: Dual specificity tyrosine-phosphorylation-regulated kinase 1B (Homo sapiens) (UniProt Q9Y463); conditions: at 0.1 µM
Sequence of Dual specificity tyrosine-phosphorylation-regulated kinase 1B (Homo sapiens) (Q9Y463 whole entry, looked up): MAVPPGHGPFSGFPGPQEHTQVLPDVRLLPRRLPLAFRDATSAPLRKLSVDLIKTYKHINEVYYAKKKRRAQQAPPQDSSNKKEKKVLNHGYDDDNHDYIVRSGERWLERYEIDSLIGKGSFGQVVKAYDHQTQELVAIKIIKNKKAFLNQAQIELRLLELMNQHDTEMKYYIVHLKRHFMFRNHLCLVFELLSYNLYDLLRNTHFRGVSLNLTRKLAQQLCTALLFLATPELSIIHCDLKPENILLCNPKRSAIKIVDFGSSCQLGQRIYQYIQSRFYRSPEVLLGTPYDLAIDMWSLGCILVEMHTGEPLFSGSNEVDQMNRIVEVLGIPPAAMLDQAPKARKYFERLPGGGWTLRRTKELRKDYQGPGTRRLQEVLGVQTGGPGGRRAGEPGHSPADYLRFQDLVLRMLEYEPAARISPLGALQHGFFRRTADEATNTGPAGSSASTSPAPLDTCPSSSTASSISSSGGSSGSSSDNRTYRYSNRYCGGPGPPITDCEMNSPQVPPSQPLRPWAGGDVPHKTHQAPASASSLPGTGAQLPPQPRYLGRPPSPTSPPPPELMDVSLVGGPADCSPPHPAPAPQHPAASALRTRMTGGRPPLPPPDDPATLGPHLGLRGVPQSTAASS

[5] = target: Dual specificity tyrosine-phosphorylation-regulated kinase 1B (Homo sapiens) (UniProt Q9Y463); conditions: at 1 µM
[6] = target: T1, Dual specificity tyrosine-phosphorylation-regulated kinase 2 (Homo sapiens) (UniProt Q92630); conditions: at 0.1 µM
T1 sequence (whole entry): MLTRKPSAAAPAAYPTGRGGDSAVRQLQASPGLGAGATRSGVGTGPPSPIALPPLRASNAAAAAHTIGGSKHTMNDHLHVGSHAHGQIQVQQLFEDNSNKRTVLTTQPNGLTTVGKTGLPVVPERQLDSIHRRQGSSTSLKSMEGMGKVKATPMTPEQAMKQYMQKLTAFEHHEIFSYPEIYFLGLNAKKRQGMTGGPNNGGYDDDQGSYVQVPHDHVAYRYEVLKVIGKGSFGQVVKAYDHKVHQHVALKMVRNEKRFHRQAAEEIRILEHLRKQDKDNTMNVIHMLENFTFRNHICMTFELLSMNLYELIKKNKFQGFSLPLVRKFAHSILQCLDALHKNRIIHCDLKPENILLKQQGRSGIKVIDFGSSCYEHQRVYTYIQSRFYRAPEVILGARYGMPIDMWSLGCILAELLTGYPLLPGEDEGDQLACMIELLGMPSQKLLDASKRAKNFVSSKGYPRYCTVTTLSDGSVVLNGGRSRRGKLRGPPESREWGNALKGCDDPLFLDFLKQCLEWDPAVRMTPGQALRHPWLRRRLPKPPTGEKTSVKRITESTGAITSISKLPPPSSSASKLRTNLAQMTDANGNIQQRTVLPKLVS

[7] = target: T1, Dual specificity tyrosine-phosphorylation-regulated kinase 2 (Homo sapiens); conditions: at 1 µM
[8] = target: Glycogen synthase kinase-3 alpha (Homo sapiens) (UniProt P49840); conditions: at 0.1 µM
Sequence of Glycogen synthase kinase-3 alpha (Homo sapiens) (P49840 2-483 limits assumed): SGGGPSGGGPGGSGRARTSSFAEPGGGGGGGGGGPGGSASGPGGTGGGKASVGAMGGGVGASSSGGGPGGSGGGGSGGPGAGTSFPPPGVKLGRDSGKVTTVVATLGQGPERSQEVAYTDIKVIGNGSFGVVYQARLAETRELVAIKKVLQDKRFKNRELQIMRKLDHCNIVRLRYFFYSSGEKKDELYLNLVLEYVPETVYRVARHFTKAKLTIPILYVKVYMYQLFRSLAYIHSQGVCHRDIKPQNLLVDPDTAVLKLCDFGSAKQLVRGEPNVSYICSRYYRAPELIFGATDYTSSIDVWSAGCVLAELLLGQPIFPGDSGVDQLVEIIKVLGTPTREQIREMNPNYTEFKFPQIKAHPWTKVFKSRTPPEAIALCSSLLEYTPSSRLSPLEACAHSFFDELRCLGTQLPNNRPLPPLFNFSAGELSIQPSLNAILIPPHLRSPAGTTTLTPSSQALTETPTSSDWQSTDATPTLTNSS

[9] = target: Glycogen synthase kinase-3 alpha (Homo sapiens) (UniProt P49840); conditions: at 1 µM
[10] = target: Glycogen synthase kinase-3 beta (Homo sapiens) (UniProt P49841); conditions: at 0.1 µM
Sequence of Glycogen synthase kinase-3 beta (Homo sapiens) (P49841 whole entry, looked up): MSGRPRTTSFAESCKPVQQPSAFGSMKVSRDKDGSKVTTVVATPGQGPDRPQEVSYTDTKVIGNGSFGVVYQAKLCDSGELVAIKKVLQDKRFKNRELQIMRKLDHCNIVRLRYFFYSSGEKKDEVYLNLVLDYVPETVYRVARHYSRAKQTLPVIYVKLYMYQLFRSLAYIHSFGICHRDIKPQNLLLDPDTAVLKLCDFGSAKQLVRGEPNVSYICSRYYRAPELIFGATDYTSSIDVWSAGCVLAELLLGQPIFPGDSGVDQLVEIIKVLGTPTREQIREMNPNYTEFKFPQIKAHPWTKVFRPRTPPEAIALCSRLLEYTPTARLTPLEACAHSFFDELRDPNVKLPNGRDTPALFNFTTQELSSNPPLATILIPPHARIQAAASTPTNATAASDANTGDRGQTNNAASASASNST

[11] = target: Glycogen synthase kinase-3 beta (Homo sapiens) (UniProt P49841); conditions: at 1 µM
[12] = target: Homeodomain-interacting protein kinase 1 (Homo sapiens) (UniProt Q86Z02); conditions: at 0.1 µM
Sequence of Homeodomain-interacting protein kinase 1 (Homo sapiens) (Q86Z02 whole entry, looked up): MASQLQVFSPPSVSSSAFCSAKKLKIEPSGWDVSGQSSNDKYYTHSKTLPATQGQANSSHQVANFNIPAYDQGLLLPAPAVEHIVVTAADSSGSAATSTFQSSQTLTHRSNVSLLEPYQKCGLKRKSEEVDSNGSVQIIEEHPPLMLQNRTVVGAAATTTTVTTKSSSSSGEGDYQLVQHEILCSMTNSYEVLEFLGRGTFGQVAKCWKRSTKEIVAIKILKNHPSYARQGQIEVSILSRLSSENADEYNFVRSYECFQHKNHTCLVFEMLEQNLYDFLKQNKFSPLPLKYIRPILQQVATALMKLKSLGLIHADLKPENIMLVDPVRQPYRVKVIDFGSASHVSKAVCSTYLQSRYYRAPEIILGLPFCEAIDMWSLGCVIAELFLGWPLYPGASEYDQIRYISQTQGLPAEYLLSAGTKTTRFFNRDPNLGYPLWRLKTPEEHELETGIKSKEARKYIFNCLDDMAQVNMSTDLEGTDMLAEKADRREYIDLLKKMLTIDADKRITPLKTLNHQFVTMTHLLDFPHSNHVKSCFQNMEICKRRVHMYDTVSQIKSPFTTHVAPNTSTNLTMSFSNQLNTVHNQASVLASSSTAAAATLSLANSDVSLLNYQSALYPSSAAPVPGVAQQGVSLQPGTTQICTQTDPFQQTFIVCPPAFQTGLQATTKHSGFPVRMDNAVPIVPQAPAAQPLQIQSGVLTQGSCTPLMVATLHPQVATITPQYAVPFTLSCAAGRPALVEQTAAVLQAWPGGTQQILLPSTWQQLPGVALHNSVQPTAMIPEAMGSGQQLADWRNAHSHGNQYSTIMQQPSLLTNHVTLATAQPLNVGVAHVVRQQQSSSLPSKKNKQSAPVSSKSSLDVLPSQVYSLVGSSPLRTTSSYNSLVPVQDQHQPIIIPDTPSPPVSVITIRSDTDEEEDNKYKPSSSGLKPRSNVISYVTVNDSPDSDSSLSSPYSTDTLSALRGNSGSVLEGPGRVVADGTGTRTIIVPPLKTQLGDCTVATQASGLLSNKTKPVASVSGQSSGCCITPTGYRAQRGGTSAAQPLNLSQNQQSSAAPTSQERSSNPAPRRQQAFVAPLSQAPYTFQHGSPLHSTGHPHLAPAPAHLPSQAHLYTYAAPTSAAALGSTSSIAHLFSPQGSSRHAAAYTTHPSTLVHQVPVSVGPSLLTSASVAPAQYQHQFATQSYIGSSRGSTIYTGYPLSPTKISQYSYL

[13] = target: Homeodomain-interacting protein kinase 1 (Homo sapiens) (UniProt Q86Z02); conditions: at 1 µM
[14] = target: T2, Homeodomain-interacting protein kinase 4 (Homo sapiens) (UniProt Q8NE63); conditions: at 0.1 µM
T2 sequence (whole entry): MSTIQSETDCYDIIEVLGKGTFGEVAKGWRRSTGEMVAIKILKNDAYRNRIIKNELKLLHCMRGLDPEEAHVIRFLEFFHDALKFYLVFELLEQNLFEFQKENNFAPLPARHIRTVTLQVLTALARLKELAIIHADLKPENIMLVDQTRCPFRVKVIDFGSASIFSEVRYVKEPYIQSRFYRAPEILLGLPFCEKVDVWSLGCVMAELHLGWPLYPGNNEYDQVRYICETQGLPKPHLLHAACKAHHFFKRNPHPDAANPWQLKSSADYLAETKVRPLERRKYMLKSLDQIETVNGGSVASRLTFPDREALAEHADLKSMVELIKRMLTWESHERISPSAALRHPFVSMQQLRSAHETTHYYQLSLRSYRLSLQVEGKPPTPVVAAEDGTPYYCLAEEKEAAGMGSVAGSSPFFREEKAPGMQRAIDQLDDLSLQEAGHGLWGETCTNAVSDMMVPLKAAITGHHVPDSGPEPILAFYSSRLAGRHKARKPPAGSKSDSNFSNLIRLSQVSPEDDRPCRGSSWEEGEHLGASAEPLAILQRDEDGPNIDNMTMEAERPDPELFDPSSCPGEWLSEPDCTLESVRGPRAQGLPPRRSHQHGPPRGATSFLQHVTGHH

[15] = target: T2, Homeodomain-interacting protein kinase 4 (Homo sapiens); conditions: at 1 µM
[16] = target: Mitogen-activated protein kinase 9 (Homo sapiens) (UniProt P45984); conditions: at 0.1 µM
Sequence of Mitogen-activated protein kinase 9 (Homo sapiens) (P45984 whole entry, looked up): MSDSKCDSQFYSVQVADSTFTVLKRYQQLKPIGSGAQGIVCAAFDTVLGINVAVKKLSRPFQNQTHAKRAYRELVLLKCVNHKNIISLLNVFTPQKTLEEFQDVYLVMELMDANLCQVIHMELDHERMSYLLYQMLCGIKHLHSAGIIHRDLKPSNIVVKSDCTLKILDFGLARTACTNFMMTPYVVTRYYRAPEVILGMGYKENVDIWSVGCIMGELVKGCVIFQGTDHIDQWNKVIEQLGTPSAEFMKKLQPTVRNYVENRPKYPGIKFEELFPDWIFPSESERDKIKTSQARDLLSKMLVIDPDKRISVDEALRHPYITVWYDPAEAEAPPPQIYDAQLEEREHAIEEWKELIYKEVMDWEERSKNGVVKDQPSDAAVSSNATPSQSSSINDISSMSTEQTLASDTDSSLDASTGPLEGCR

[17] = target: Mitogen-activated protein kinase 9 (Homo sapiens) (UniProt P45984); conditions: at 1 µM
[18] = target: Mitogen-activated protein kinase 1 (Homo sapiens) (UniProt P28482); conditions: at 0.1 µM
Sequence of Mitogen-activated protein kinase 1 (Homo sapiens) (P28482 whole entry): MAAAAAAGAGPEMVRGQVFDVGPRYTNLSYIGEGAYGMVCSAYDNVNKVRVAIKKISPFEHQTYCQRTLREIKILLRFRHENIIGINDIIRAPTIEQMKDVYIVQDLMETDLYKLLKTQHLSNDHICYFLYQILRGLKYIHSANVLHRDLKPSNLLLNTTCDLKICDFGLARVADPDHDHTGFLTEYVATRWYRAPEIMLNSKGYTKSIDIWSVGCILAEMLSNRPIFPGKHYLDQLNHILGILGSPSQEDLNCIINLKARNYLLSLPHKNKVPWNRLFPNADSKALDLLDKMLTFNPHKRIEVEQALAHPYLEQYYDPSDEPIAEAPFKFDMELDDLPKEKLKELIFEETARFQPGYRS

[19] = target: Mitogen-activated protein kinase 1 (Homo sapiens) (UniProt P28482); conditions: at 1 µM
[20] = target: Mitogen-activated protein kinase 3 (Homo sapiens) (UniProt P27361); conditions: at 0.1 µM;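 note: each value is a mean inhibition figure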
Sequence of Mitogen-activated protein kinase 3 (Homo sapiens) (P27361 whole entry): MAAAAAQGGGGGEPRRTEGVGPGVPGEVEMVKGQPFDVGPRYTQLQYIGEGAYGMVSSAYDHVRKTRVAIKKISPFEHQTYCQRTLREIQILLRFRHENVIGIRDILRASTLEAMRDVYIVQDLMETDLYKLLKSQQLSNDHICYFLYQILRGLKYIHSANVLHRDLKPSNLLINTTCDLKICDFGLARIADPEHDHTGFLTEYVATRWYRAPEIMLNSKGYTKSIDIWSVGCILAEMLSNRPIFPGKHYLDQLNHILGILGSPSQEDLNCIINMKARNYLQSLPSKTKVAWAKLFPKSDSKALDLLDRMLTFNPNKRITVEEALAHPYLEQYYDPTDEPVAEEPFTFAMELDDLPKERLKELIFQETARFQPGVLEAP

Sequence of Dual specificity protein kinase CLK3 (Homo sapiens) (P49761 whole entry, looked up): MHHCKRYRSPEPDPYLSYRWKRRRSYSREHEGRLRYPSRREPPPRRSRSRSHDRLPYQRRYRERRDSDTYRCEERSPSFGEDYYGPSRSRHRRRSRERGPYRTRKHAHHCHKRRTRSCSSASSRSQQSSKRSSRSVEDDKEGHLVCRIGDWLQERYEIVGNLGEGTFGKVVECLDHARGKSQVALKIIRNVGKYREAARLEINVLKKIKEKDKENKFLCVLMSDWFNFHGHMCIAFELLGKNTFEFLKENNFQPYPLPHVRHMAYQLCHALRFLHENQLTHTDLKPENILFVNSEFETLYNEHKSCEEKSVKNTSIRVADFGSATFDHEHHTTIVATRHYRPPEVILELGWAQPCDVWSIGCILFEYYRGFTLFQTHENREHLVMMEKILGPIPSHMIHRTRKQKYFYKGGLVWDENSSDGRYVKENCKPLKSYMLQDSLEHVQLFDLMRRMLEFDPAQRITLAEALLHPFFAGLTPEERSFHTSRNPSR

Compound	inhibition [1] [%]	inhibition [2] [%]	inhibition [3] [%]	inhibition [4] [%]	inhibition [5] [%]	inhibition [6] [%]	inhibition [7] [%]	inhibition [8] [%]	inhibition [9] [%]	inhibition [10] [%]	inhibition [11] [%]	inhibition [12] [%]	inhibition [13] [%]	inhibition [14] [%]	inhibition [15] [%]	inhibition [16] [%]	inhibition [17] [%]	inhibition [18] [%]	inhibition [19] [%]	inhibition [20] [%]
c1ccc(-c2n[nH]cc2-c2ccnc(-c3ccc(OCCN4CCOCC4)cc3)c2)nc1	0.55	4.43	5.39	7.33	6.5	-0.9	-1.36	5.19	4.57	4.18	5.85	0.91	2.07	3.43	5.51	0.62	5.45	-2.8	-3.16	-0.63
COc1ccc(C2=C(N3CCc4ccccc43)C(=O)NC2=O)cc1	4.16	4.7	13	1.97	8.53	3.77	5.13	11.5	42.9	–	–	4.48	8.68	3.35	4.04	3.78	7.16	-0.01	5.89	4.13
NC(=O)c1ccc(Oc2nccc(-c3c(-c4ccc(F)cc4)ncn3C3CCNCC3)n2)cc1	1.67	3.41	5.23	0.33	-0.41	4.43	9.4	2.18	3.39	2.57	3.17	0.03	2.53	0.33	0.25	–	–	5.21	6.64	3.78
N#Cc1ccc(Oc2nccc(-c3c(-c4ccc(F)cc4)ncn3C3CCNCC3)n2)cc1	-0.16	2.5	3.49	-2.39	-1.58	2.92	2.24	1.66	2.69	0.3	1.96	-4.47	-6.22	-0.7	-0.61	–	–	4.87	6.51	6.9
Fc1ccc(-c2ncn(C3CCNCC3)c2-c2ccnc(Oc3ccc4c(c3)OCO4)n2)cc1	-2.27	3.17	4.78	-1.37	0.33	3.24	3.38	2.07	5.18	2.71	4.03	1.02	5.62	4.86	7.7	–	–	7.64	11.4	5.84
FC(F)(F)c1cccc(Nc2nccc(-c3cnn4nc(-c5ccccc5)ccc34)n2)c1	6.92	1.59	8.11	0.33	8.12	1.14	0.09	23.5	67.8	–	–	7.68	51.8	6.64	35.8	-0.53	-1.92	4.13	3.46	0.87
NS(=O)(=O)c1ccc(Nc2cc(-c3ccc(O)c(F)c3)n[nH]2)cc1	2.65	1.28	4.89	2.64	5.44	-2.19	3.75	1.79	23.5	4.44	38	0.97	16.1	1.96	10.4	-1.59	2.43	–	-4.87	-1.57
Fc1ccc(-c2c(-c3ccncc3)nc3n2CCS3)cc1	-1.56	-1.74	0.34	-4.54	-2.54	1.26	1.86	-2.59	1.28	-2.25	3.12	-3.99	4.73	-1.11	5.51	2.29	4.26	2.87	3.3	2.96
CCc1ccc(Oc2nccc(-c3c(-c4ccc(F)cc4)ncn3C3CCNCC3)n2)cc1	0.51	0.92	1.59	-0.38	1.04	4.87	4.71	3.69	7.13	2.44	7.29	-2.3	1.77	0.48	2.99	–	–	6.77	11.6	5.92
Cc1ccc(C(=O)NC(C)C)cc1-c1ccc(C(=O)NCC2CC2)cc1	0.67	1.18	2.28	3.39	3.96	-2.49	-3.21	1.52	3.31	1.46	3.01	-2.55	1.88	0.31	3.79	-1.51	-0.22	-3.93	-4.45	-2.87
Fc1ccc(-c2ncn(C3CCNCC3)c2-c2ccnc(Oc3ccc(Oc4ccccc4)cc3)n2)cc1	1.21	2.96	3.95	-0.87	0.42	4.61	7.67	2.97	2.77	2.21	3.65	-1.61	2.08	-0.8	0.79	–	–	5.58	9.79	3.67
COc1cc(Nc2ncc3c(C)nc(-c4cccc(Oc5ccccc5)c4)n3n2)cc(OC)c1OC	2.37	0.25	5.84	0.92	2.74	2.11	1.95	0.37	0.14	-0.59	0.75	0.25	10.8	2.78	7.44	2.43	4.03	2.11	8.58	4.14
C#Cc1cccc(Nc2ncnc3ccc(OCCCCNCCS(C)(=O)=O)cc23)c1	-1.87	0.92	4.86	-2.75	-1.25	2.91	7.08	-0.41	1.81	-0.71	1.89	-3.09	-1.22	4.39	24.9	3.91	4.58	5.06	5.46	4.38
CN(c1ccc(NC(=O)Nc2c(Cl)cccc2Cl)cc1)c1ccnc(Nc2cccc(CS(C)(=O)=O)c2)n1	1.23	-0.53	0.63	-0.2	1.52	2.28	1.29	4.09	10	4.11	9.63	2.01	5.39	7.1	18.4	5.56	8.85	3.03	2.83	2.56
Clc1ccc(CNc2nccc(-c3cnn4ncccc34)n2)cc1	6.69	16	58	28.6	74.2	0.77	7.51	2.42	9.8	2.82	11.6	14.8	57.9	11.9	49	3.52	5.1	4.19	3.23	3.04
O=C(Nc1n[nH]c2nc(-c3ccco3)ccc12)C1CC1	0.48	-0.57	1.05	-0.1	1.34	1.49	1.64	11.5	48.9	–	–	0.14	1.4	2.3	6.99	0.84	2.1	0.04	0.76	0.6
COc1cc(C)c(N(C)C(=O)CN(C)C)cc1Nc1nc(Nc2cccc(F)c2C(N)=O)c2cc[nH]c2n1	-1.03	2.09	15.2	-1.79	13.1	2.31	1.64	-2.99	-1.13	-3.79	-3.33	-4.07	2.02	0.06	4.88	1.42	2.97	0.6	3.4	2.26
COc1ccc(-c2ccc3c(NC(=O)C4CC4)n[nH]c3n2)cc1	2.15	0.91	1.49	-0.93	0.04	1.19	2.63	3.01	8.2	–	–	1.57	2.49	0.72	0.93	3.56	1.85	2.19	3.67	4.98
O=C(Nc1n[nH]c2nc(-c3ccc(O)cc3)c(Br)cc12)C1CC1	8.39	17.6	55.5	33.2	71.7	12.4	53.3	82.8	85.7	–	–	14.7	58	2.65	10.4	12.2	19.4	5.75	10.1	5.33
CN(C)CCOc1ccc(-c2cc(-c3ccc4c(c3)CCC4=NO)c(-c3ccncc3)o2)cc1	1.91	-1.28	0.21	-1.57	-1.47	-1.36	-2.61	-0.52	-0.36	-0.79	0.28	-5.92	2.06	0.15	2.98	-1.3	3.02	-0.58	0.91	-1.4
C/C(Nc1ccc(S(N)(=O)=O)cc1)=C1/C(=O)Nc2ccccc21	1.28	3.02	11.5	2.13	12.7	-1.67	3.79	1.25	7.04	1.17	9.04	-1.51	-1.35	0.16	2.56	-3.47	3.67	3.1	-2.06	2.55
O=C1NC(=O)C(c2cccc(Cl)c2)=C1Nc1ccc(Cl)c(C(=O)O)c1	2.4	1.22	5.02	-0.3	1.57	1.93	2.84	32.8	77.5	–	–	2.03	1.77	1.36	0.39	1.14	3.47	11	5.36	5.36
